# In PubChem BioAssay (NCATS):
# Inconclusive results are not listed. Entries that show only a call come without a potency. The source made the active and inactive calls. The call rests on the fitted dose curve; in most records, active means well fitted curve in the direction sought with a large enough effect; inconclusive means small, poorly fitted or top-dose-only effect, or another doubt; inactive means no such curve, though single readings can be large; an effect the other way counts as inactive or inconclusive.
# What was measured:
# [1] = qHTS assay to identify small molecule inhibitors of chordoma cells - UCH-1 (AID 1259355); further: nearly all actives have a fitted effect of over 55% in size; on potency: series mostly up to about 46 µM
# Summary of the method: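 Luminescent ATP read-out (CellTiter-Glo, 30min at room temperature) measured viability of UCH-1 cells exposed for 48hr to test drugs at 15 concentrations, co-dosed with a five-agent combination of auranofin, camptothecin, doxorubicin, rubitecan and topotecan.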
# [2] = qHTS assay to identify small molecule inhibitors of chordoma cells - UCH-2 (AID 1259356)
# Potency means the concentration at half of the fitted maximal effect.
Structure (SMILES),Potency [1],Potency [2]
CC(C)CCC(=O)O[C@H]1CC[C@H]2[C@@H]3CCC4=CC(=O)CC[C@]4(C)[C@H]3CC[C@]12C,inactive,inactive
O[C@H]1[C@H]2[C@H](O)CCCN2C[C@H]1O,inactive,inactive
c1ccc2sc(SNC3CCCCC3)nc2c1,inactive,inactive
O=C(CS(=O)C(c1ccccc1)c1ccccc1)NO (stereo not given),inactive,inactive
Cc1ccccc1-n1c(C)nc2ccccc2c1=O,inactive,inactive
COc1ccc2c3c1O[C@H]1[C@@H](O)C=C[C@H]4[C@@H](C2)NCC[C@@]341,inactive,inactive
O=C(CCl)c1ccc(Oc2ccc(C(=O)CCl)cc2)cc1,inactive,inactive
C#CCN1CC(=O)N(COC(=O)C2C(C=C(C)C)C2(C)C)C1=O (stereo not given),inactive,inactive
C[C@]12C[C@H]3S[C@H]3C[C@@H]1CC[C@@H]1[C@@H]2CC[C@]2(C)[C@@H](O)CC[C@@H]12,inactive,inactive
Clc1ccc(Cl)cc1,inactive,inactive
CCCCCCCCCC(=O)O[C@H]1CC[C@H]2[C@@H]3CCC4=CC(=O)CC[C@]4(C)[C@H]3CC[C@]12C,inactive,inactive
CCC1(c2ccccc2)C(=O)NC(=O)N(C)C1=O (stereo not given),inactive,inactive
CN(C)CCCCCCN(C)C (tested in a mixture with another compound),inactive,inactive
CCCCCCCCOC(=O)c1ccccc1C(=O)OCCCCCCCC,inactive,inactive
CNc1ccc(C(=O)CC(O)CCC(C)C2OC(=O)CC(O)CC(=O)CC(O)CC(O)CC(O)CC(O)CC3(O)CC(O)C(C(=O)OC)C(CC(O[C@@H]4O[C@H](C)[C@@H](O)[C@H](N)[C@@H]4O)/C=C/C=C/C=C/C=C/C=C/C=C/C=C/C2C)O3)cc1 (stereo not given in full),inactive,inactive
CC(N)Cc1ccc(O)cc1 (stereo not given),inactive,inactive
OC[C@@H](O)[C@H]1O[C@@H]2O[C@H](C(Cl)(Cl)Cl)O[C@@H]2[C@H]1O,inactive,inactive
ClC1C(Cl)C(Cl)C(Cl)C(Cl)C1Cl (stereo not given),inactive,inactive
C[C@]12CCC(=O)C[C@@H]1CC[C@@H]1[C@@H]2CC[C@]2(C)[C@@H](O)CC[C@@H]12,inactive,inactive
Clc1ccccc1Cl,inactive,inactive
C[C@]12CC[C@H](O)C[C@H]1CC[C@@H]1[C@@H]2CC[C@]2(C)[C@@H](c3ccc(=O)oc3)C[C@H]3O[C@]132,6.31 µM [with auranofin plus four topoisomerase inhibitors] (active),6.51 µM (active)
CCCCCCC(=O)O[C@H]1CC[C@H]2[C@@H]3CC[C@H]4CC(=O)C=C(C)[C@]4(C)[C@H]3CC[C@]12C,inactive,inactive

Structure (SMILES),Potency [1],Potency [2]
CCCC(C)C1(CC)C(=O)NC(=O)NC1=O (stereo not given),inactive,inactive
CCC1(C)CC(=O)NC(=O)C1,inactive,inactive
CCN(CC)C(=O)/C(Cl)=C(\C)OP(=O)(OC)OC,inactive,inactive
ClC1=C(Cl)[C@]2(Cl)[C@@H]3[C@H]4C[C@H]([C@@H]5O[C@H]45)[C@@H]3[C@@]1(Cl)C2(Cl)Cl,inactive,inactive
C[C@]12CC[C@H]3[C@@H](CCC4=C(Cl)C(=O)CC[C@@]43C)[C@@H]1CC[C@@H]2O,inactive,inactive
S=C(S)N1CCNCC1,inactive,inactive
COC([CH2][Hg])CNC(=O)c1ccccc1OCC(=O)O (stereo not given),inactive,inactive
CNC(=O)Oc1ccccc1C(=O)Nc1ccccc1,inactive,inactive
O=c1[nH]c(=O)n(Cl)c(=O)n1Cl,inactive,inactive
CNC(=O)OCC[N+](C)(C)C,inactive,inactive
CC(C)CCON=O,inactive,inactive
C=C[C@H]1CN2CC[C@H]1C[C@H]2[C@H](OC(=O)OCC)c1ccnc2ccc(OC)cc12,inactive,inactive
C[C@]12CC[C@H]3[C@@H](CCC4=C(O)C(=O)CC[C@@H]43)[C@@H]1CC[C@@H]2OC(=O)CCC1CCCC1,inactive,inactive
CN1[C@@H]2CC[C@H]1CC(OC1c3ccccc3CCc3ccccc31)C2 (stereo not given in full),inactive,inactive
CC1(C)[C@H](C=C(Cl)Cl)[C@H]1C(=O)OCc1c(F)c(F)cc(F)c1F,inactive,inactive
N#CN,inactive,inactive
COC1=CC=C2[C@H]3Cc4ccc(OC)c5c4[C@@]2(CCN3C)[C@H]1O5,inactive,inactive
CC[N+](C)(CC)CCOC(=O)C(O)(c1ccccc1)c1ccccc1,inactive,inactive
CCC1(CC)C(=O)NC(=O)N(C)C1=O,inactive,inactive
CCOC(=O)c1ccccc1C(=O)OCC,inactive,inactive
Cc1ccccc1-n1c(CF)nc2ccc(N)cc2c1=O,inactive,inactive
O=C1OC2(c3cc(Br)c(O)cc3Oc3c2cc(Br)c(O)[c]3[Hg])c2ccccc21 (stereo not given),inactive,inactive

Structure (SMILES),Potency [1],Potency [2]
Oc1cccc[c]1[Hg][Cl],15.8 µM [with auranofin plus four topoisomerase inhibitors] (active),13 µM (active)
[S]=[Sb](=[S])[S][Sb](=[S])=[S],inactive,inactive
C[N+]1([O-])[C@@H]2CC(OC(=O)[C@H](CO)c3ccccc3)C[C@H]1[C@@H]1O[C@@H]12 (stereo not given in full),inactive,inactive
FC(F)OC(F)(F)C(F)Cl (stereo not given),inactive,inactive
COc1ccc(OC)c([C@@H](O)[C@H](C)N)c1,inactive,inactive
CC1(C)S[C@@H]2[C@H](N)C(=O)N2[C@H]1C(=O)O,inactive,inactive
CCC1C(C)=NN=C(c2ccc(OC)c(OC)c2)c2cc(OC)c(OC)cc21 (stereo not given),inactive,inactive
O=C1CCCCC1CN1CCCCC1 (stereo not given),inactive,inactive
CCC(C)(S(=O)(=O)CC)S(=O)(=O)CC,inactive,inactive
CCOc1ccc2c3c1O[C@H]1[C@@H](O)C=C[C@H]4[C@@H](C2)N(C)CC[C@@]341,inactive,inactive
CC(=O)O[C@H]1C[C@H](O[C@H]2[C@@H](O)C[C@H](O[C@H]3[C@@H](O)C[C@H](O[C@H]4CC[C@@]5(C)[C@H](CC[C@@H]6[C@@H]5C[C@@H](O)[C@]5(C)[C@@H](C7=CC(=O)OC7)CC[C@]65O)C4)O[C@@H]3C)O[C@@H]2C)O[C@H](C)[C@H]1O[C@@H]1O[C@H](CO)[C@@H](O)[C@H](O)[C@H]1O,0.251 µM (active),0.146 µM (active)
CC(Cc1ccccc1)NC=O (stereo not given),inactive,inactive
CCCC(C)(COC(N)=O)COC(=O)NC1CC1 (stereo not given),inactive,inactive
Oc1cc(Cl)c(Cl)cc1Cl,inactive,inactive
Oc1ccc2c3c1O[C@H]1[C@@H](O)CC[C@@]4(O)[C@@H](C2)N(CC2CCC2)CC[C@]314,inactive,inactive
CC[C@H]1[C@@H]2C[C@H]3[C@@H]4N(C)c5ccccc5[C@]45C[C@@H](C2[C@H]5O)N3[C@@H]1O (stereo not given in full),inactive,inactive
C[C@H]1CC[C@]2(NC1)O[C@H]1C[C@H]3[C@@H]4CC[C@H]5C[C@@H](O)CC[C@]5(C)[C@H]4CC[C@]3(C)[C@H]1[C@@H]2C,inactive,inactive
F/C(COc1ccc2c(c1)[nH]c1ccccc12)=C1/CN2CCC1CC2,inactive,inactive
O=C(NC(=O)c1c(F)cccc1F)Nc1ccc(Cl)c(Oc2ncc(C(F)(F)F)cc2Cl)c1,inactive,inactive
CCC(=O)O[C@]1(c2ccccc2)CCN(C)C[C@H]1C,inactive,inactive
CC(C)(C)c1cc(O)ccc1O,inactive,inactive
ClCC1CO1 (stereo not given),inactive,inactive

Structure (SMILES),Potency [1],Potency [2]
O=C/C=C/c1ccccc1,inactive,inactive
[H+].[H+].[Hg+2].[O-]B([O-])[O-].[c-]1ccccc1,8.91 µM (active),13 µM (active)
CC(=O)OCC(=O)[C@H]1CC[C@H]2[C@@H]3CC[C@H]4C[C@H](O)CC[C@]4(C)[C@H]3C(=O)C[C@]12C,inactive,inactive
CN(C)[C@@H]1C(=O)C(C(N)=O)=C(O)[C@@]2(O)C(=O)C3=C(O)c4c(O)ccc(Cl)c4[C@@](C)(O)[C@H]3C[C@@H]12,inactive,inactive
C[C@@H](CO)NC(=O)[C@@H]1C=C2c3cccc4[nH]cc(c34)C[C@H]2N(C)C1,inactive,inactive
O=c1c2ccccc2[se]n1-c1ccccc1,inactive,inactive
CC(=O)O[C@H]1CC[C@H]2[C@@H]3CCC4=CC(=O)CCC4=C3C=C[C@]12C,inactive,inactive
O=C(C[C@@H]1NCCC[C@H]1O)Cn1cnc2cc(Br)c(Cl)cc2c1=O,inactive,inactive
C[N+]1([O-])[C@@H]2CC[C@H]1CC(OC(=O)C(CO)c1ccccc1)C2 (stereo not given in full),inactive,inactive
CCC1(c2ccccc2)C(=O)NC(=O)N(C(=O)c2ccccc2)C1=O (stereo not given),inactive,inactive
[2H]C([2H])([2H])[C@H](N)Cc1ccccc1,inactive,inactive
c1cc2c(c(NC3=NCCN3)c1)CCCC2,inactive,inactive
O=C1CN=C(c2ccccc2)c2cc(Cl)ccc2N1CC1CC1,inactive,inactive
c1csc(C2(N3CCCCC3)CCCCC2)c1,inactive,inactive
C[C@]12C=CC(=O)C=C1CC[C@@H]1[C@@H]2CC[C@]2(C)OC(=O)CC[C@@H]12,inactive,inactive
Clc1ccc(C2(Cn3cncn3)OCCO2)c(Cl)c1,inactive,inactive
C[N+]1(C)[C@@H]2CC[C@H]1CC(OC(=O)c1c[nH]c3ccccc13)C2 (stereo not given in full),inactive,inactive
c1ccc(C2(N3CCCC3)CCCCC2)cc1,inactive,inactive
NCC[C@H](O)C(=O)N[C@@H]1C[C@H](N)[C@@H](O[C@H]2O[C@H](CN)[C@@H](O)[C@H](O)[C@H]2N)[C@H](O[C@@H]2O[C@H](CO)[C@@H](O)[C@H]2O)[C@H]1O,inactive,inactive
